This is an account of results in PubChem BioAssay (NCATS).

In assay [1] the target is Cellular tumor antigen p53 (Homo sapiens) (UniProt P04637). The assay can be described thus: Primary qHTS for small molecule compounds that upregulate eGFP-tagged delta133p53alpha (in N-terminal) cells. (AID 2060322). Also: nearly all actives have a fitted effect of over 75% in size.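 As to activation: series mostly up to about 56 µM; 0% = DMSO vehicle and 100% = reference activator.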 To be noted: NCI-H358 eGFP-delta133p53alpha fluorescence, 24 h; activation: stronger effect = higher value. A digest of the protocol: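 NCI-H358 cells pre-induced 24 h with 10 ng/ml doxycycline to express N-terminal eGFP-delta133p53alpha, then dosed 24 h at 37C without doxycycline; fixed, Hoechst-stained, GFP intensity by laser scanning cytometry, normalized to DMSO (0%) and 57.5 uM 5-azacytidine (100%).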
Cellular tumor antigen p53 (Homo sapiens), sequence (P04637 whole entry, looked up): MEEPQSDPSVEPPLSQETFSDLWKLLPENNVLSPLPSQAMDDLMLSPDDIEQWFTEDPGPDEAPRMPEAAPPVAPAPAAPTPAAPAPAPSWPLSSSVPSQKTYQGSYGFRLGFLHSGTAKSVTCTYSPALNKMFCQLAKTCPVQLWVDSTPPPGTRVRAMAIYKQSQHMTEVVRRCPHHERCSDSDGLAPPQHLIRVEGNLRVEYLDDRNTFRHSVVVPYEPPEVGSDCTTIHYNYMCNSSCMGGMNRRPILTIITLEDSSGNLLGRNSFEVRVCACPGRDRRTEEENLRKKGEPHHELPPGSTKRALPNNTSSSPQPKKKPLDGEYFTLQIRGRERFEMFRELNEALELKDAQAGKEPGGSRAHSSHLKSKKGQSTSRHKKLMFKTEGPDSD
Background: In qHTS, concentration-response curves come from the screen itself.

Assay [2] can be described thus: BET inhibitor-based combinations targeting novel dependencies in MECOM-rearranged (r) AML: SET-2 cell line (AID 2202231). Also: nearly all actives have a fitted effect of over 35% in size.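 As to viability: plate controls were DMSO treated cells for no effect and wells without cells for full effect.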 To be noted: SET-2 AML cells viability, CellTiter-Glo luminescence, 48 h; viability: stronger effect = lower value, concentration not given here. Put shortly: (§1)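 Luminescent ATP readout (CellTiter-Glo) after 48 hr drug exposure gives viability. Curves span 11 concentrations and are normalized to DMSO and empty wells. Activity is reported as area under the curve and its Z-transform within each cell line.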
For orientation: ATP-based viability assays read luminescence as a measure of living cells.

Assay [3] in a line: BET inhibitor-based combinations targeting novel dependencies in MECOM-rearranged (r) AML: MV-4-11 cell line (AID 2202233). Also: nearly all actives have a fitted effect of over 45% in size. Put shortly:
(§2)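 Luminescent ATP readout (CellTiter-Glo, 15 min at room temperature) after 48 hr drug exposure gave viability. Dose-response curves, normalized to DMSO and empty-well controls, were summarized as area under the curve and its mean-centred Z-score.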

Assay [4] is described as follows: BET inhibitor-based combinations targeting novel dependencies in MECOM-rearranged (r) AML: AML-194 cell line (AID 2202237; also: nearly all actives have a fitted effect of over 40% in size). Put shortly: as §1
Assay [5] in a line: BET inhibitor-based combinations targeting novel dependencies in MECOM-rearranged (r) AML: HNT-34 cell line (AID 2202234). Also: nearly all actives have a fitted effect of over 35% in size. A digest of the protocol: as §2
A short description of assay [6]: BET inhibitor-based combinations targeting novel dependencies in MECOM-rearranged (r) AML: UCSD-AML1 cell line (AID 2202235). Also: nearly all actives have a fitted effect of over 40% in size. Put shortly: as §2
Assay [7] can be described thus: BET inhibitor-based combinations targeting novel dependencies in MECOM-rearranged (r) AML: AML-191 cell line (AID 2202236; also: nearly all actives have a fitted effect of over 35% in size). A digest of the protocol:
as §1

Where “and” joins values, the source holds several entries; their conditions need not be identical. Equal entries are not always repeated. Results filed as inconclusive are left out. Values without a mark were called inactive. Calls of active or inactive are those of the source. Calls follow the shape of the dose curve; as a rule, active = well fitted curve in the direction sought with a large enough effect; inconclusive = small, poorly fitted or top-dose-only effect, or another doubt; inactive = no such curve, though single readings can be large; an effect the other way counts as inactive or inconclusive.
Potency is read from the fitted curve at half-maximal effect.

A word on the viability: it is a read-out of living cells in per cent, often relative to untreated cells. As for `CN(C)c1ccc2cc(C(=O)N[C@@H](CCCN=C(N)CCl)C(=O)NCc3ccccc3)ccc2c1`, the activation in assay [1] was 2.27%. Also, the viability in assay [2] is 99.2%. Also, the Potency entry in assay [3] and in assay [4] was “inactive” throughout.

`CCn1c(-c2nonc2N)nc2c(C#CC(C)(C)O)ncc(OC[C@H]3CCCNC3)c21`: the activation in assay [1] was -17.2%. Further, the viability in assay [2] is 101%. Moreover, the Potency in assay [3] was 18.6 µM (active); in assay [4], 20.9 µM (active).

Consider `NC(=O)c1ncn([C@@H]2O[C@H](CO)[C@@H](O)[C@H]2O)c1N`, for which the activation in assay [1] was -7.53%. Moreover, in assay [2], the viability is 114%. Moreover, the Potency entry in assay [3], in assay [5], in assay [6], in assay [7] and in assay [4] was “inactive” throughout.

Turning to `O=S(=O)(O)CCS`, in assay [1], the activation was 32.2% and 4.28%. Besides, the viability in assay [2] is 120%. Also, the Potency result in assay [3], in assay [5], in assay [6] and in assay [4] was “inactive” each time.

Regarding `C[C@@H](CN1CC(=O)NC(=O)C1)N1CC(=O)NC(=O)C1`, the activation in assay [1] is -3.95% and 20.4%. In assay [2], the viability is 92.4%. Further, the Potency in assay [3] was 14.8 µM (active); in assay [7], 13.2 µM (active); in assay [4], 16.6 µM (active). Moreover, in assay [5], the Potency result is “inactive”.

Consider `CN(C)CC/C=C1/c2ccccc2COc2ccc(CC(=O)O)cc21`, for which, in assay [1], the activation is -13%. In assay [2], the viability is 121%. Further, the Potency entry in assay [3], in assay [5], in assay [7] and in assay [4] was “inactive” throughout.

`CCCCC(CC)COC(=O)C(C#N)=C(c1ccccc1)c1ccccc1` (configuration not stated): the activation in assay [1] was -10.7% and -6.01%. Further, the viability in assay [2] was 108%. Further, the Potency result in assay [3], in assay [6] and in assay [7] was “inactive” in each case.

In the case of `NNC(=O)c1ccncc1`, the activation in assay [1] is -11.9% and -4.14%. Also, the viability in assay [2] is 110%. In addition, the Potency entry in assay [5], in assay [6], in assay [7] and in assay [4] was “inactive” throughout.

In the case of `CCC[C@H](N[C@@H](C)C(=O)N1[C@@H]2CCCC[C@H]2C[C@H]1C(=O)O)C(=O)OCC`, the activation in assay [1] was -22.1%. Moreover, the viability in assay [2] was 110%. Moreover, the Potency result in assay [3], in assay [5], in assay [7] and in assay [4] was “inactive” in each case.

On to `O=C(O)c1cn(-c2ccc(F)cc2)c2cc(N3CCNCC3)c(F)cc2c1=O`, for which, in assay [1], the activation is -9.7%. The viability in assay [2] was 96.6%. The Potency entry in assay [3], in assay [5], in assay [6], in assay [7] and in assay [4] was “inactive” in each case.

Take `CC(C)Oc1ccc2c(=O)c(-c3ccccc3)coc2c1`: in assay [1], the activation was -6.21% and -9.21% and 6.6%. Further, the viability in assay [2] was 108%. Moreover, the Potency entry in assay [3], in assay [5], in assay [6] and in assay [4] was “inactive” throughout.

On to `C[C@H](CCC(=O)O)[C@H]1CCC2C3C[C@H](O)[C@@H]4C[C@H](O)CC[C@]4(C)C3CC[C@@]21C` (some centres not stated), for which the activation in assay [1] is 10.8%. Also, the viability in assay [2] is 119%. In addition, the Potency result in assay [5], in assay [6], in assay [7] and in assay [4] was “inactive” each time.

As to `CCCC1OC2C[C@@H]3[C@H]4CCC5=CC(=O)C=C[C@]5(C)[C@H]4C(O)C[C@]3(C)[C@]2(C(=O)CO)O1` (some centres not stated), the activation in assay [1] was 16.2%. Further, the viability in assay [2] is 98.3%. Besides, the Potency in assay [3] is 20.9 µM (active); in assay [7] it was 0.0295 µM (active). In assay [6], the Potency entry is “inactive”.

Turning to `NC(=O)Nc1sc(-c2ccc(F)cc2)cc1C(N)=O`, in assay [1], the activation is -16.3%. The Potency is 5.9 µM (active) in assay [2], 1.66 µM (active) in assay [5], 1.86 µM (active) in assay [6] and 1.86 µM (active) in assay [7].

On to `CCCn1c(=O)c2[nH]c(C34CC5CC3C[C@@H](C5)C4)nc2n(CCC)c1=O`, for which the activation in assay [1] was 31.9%. Besides, in assay [2], the viability was 109%. Also, the results for the Potency in assay [3] and in assay [7] were 20.9 µM (active) and 16.6 µM (active), respectively. Also, the Potency entry in assay [6] and in assay [4] was “inactive” each time.

On to `CN1CCN(c2ncc(-c3cc(Cl)cc(Cl)c3Cl)c(N)n2)CC1`, for which the activation in assay [1] was 4.6%. Moreover, the Potency in assay [2] is 23.5 µM (active); in assay [3] it was 8.33 µM (active); in assay [7], 16.6 µM (active). Moreover, the Potency entry in assay [6] is “inactive”.

Regarding `COc1c2occc2cc2ccc(=O)oc12`, the activation in assay [1] is -0.837% and 22.7%. In addition, in assay [2], the viability is 98.3%. Also, the Potency entry in assay [3], in assay [5], in assay [6] and in assay [4] was “inactive” each time.

For the compound `COC(c1ccccc1)(c1ccccc1)[C@H](Oc1nc(C)cc(C)n1)C(=O)O`, the activation in assay [1] was -19.8% and -2.24%. Further, in assay [2], the viability was 106%. Moreover, the Potency result in assay [3], in assay [5], in assay [6] and in assay [4] was “inactive” throughout.

As to `NCc1c[nH]c(=S)n1[C@H]1CCc2c(F)cc(F)cc2C1`, the activation in assay [1] was -19.4%. Further, in assay [2], the viability was 110%. Besides, the Potency result in assay [3], in assay [7] and in assay [4] was “inactive” in each case.

On to `O=c1[nH]c(=O)n([C@H]2C[C@H](O)[C@@H](CO)O2)cc1I`, for which, in assay [1], the activation was -6.69%. In addition, the Potency is 3.72 µM (active) in assay [2], 18.6 µM (active) in assay [3] and 20.9 µM (active) in assay [6].

`CN(C)CCN1C(=O)c2cccc3cc(N)cc(c23)C1=O`: the Potency is 34.3 µM (active) in assay [1]; 14.8 µM (active) in assay [2]; 3.72 µM (active) in assay [3]; 10.5 µM (active) in assay [5]; 13.2 µM (active) in assay [7]; 16.6 µM (active) in assay [4].
